Screens from PubChem.
D2 antag – antagonizes the human D2 dopamine receptor | P14416 | HEK293 TREx D2 cells, calcium flux, dopamine EC80 | inhibition, % at 10 µM | 340,000 tested, 2% active | AID 485344; in the data active = inhibition above about 30%; inactive = below that, where a call was filed
Target sequence (P14416 whole entry, looked up): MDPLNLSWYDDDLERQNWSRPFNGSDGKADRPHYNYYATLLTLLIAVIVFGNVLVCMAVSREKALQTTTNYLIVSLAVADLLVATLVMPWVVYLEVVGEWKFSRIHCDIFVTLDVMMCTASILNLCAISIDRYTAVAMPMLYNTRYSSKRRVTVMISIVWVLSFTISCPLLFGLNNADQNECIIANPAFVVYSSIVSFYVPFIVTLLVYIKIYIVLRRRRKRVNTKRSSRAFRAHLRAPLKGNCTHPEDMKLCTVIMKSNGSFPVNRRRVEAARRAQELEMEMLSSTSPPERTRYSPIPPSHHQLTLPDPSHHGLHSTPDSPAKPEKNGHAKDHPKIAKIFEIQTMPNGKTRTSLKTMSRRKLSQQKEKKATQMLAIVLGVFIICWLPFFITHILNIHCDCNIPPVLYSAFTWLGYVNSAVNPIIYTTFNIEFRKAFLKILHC
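Tetracycline-induced HEK293 TREx cells expressing D2 receptor forced-coupled to calcium signalling, loaded with no-wash calcium dye. Compounds added and calcium flux read 180 s, then dopamine added at EC80 and read a further 180 s.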
D2 PAM-1 – potentiates the human D2 dopamine receptor allosterically; P14416; DiscoveRx D2 beta-arrestin cells, luminescence, 90 min; 100% = 57 uM dopamine signal; potentiation, % (no concentration beside the values); 360,000 tested, 0.23% active; in the data active = potentiation above about 50%
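D2 cells co-treated with compound plus 50 nM dopamine (EC20) for 90 min at 37 deg C to detect potentiation. Beta-arrestin recruitment was read as enzyme-fragment luminescence after 1 h at ambient temperature. Full response was set by 57 uM dopamine.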
D2 ag-1 – agonists of human D2 dopamine receptor; P14416; HEK293 T-REx D2 cells, calcium flux agonist mode; activation, % at 2 µM; 340,000 tested, 0.53% active;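 active = activation over 3 SD above normal in the single-dose calcium agonist read, cut at about 30% in these data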
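Calcium-flux readout, 1 cycle/sec over 180 s following compound pin transfer, in inducible HEK293 Trex D2 cells (force-coupled); dopamine controls included. Positive calcium responses during this window marked compounds as potential agonists.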
D2 PAM-2 – D2 dopamine receptor (human) potentiation. P14416. HEK293 T-REx D2, calcium flux, EC20 dopamine potentiation. potentiation, % at 10 µM. 340,000 tested, 0.34% active;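 active = potentiation over 3 SD above the plate norm, cut at about 30% in these data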
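Potentiation of an EC20 dopamine calcium response measured kinetically over 180 s, after a preceding 180 s compound-only read flagging agonists. Cells: inducible Hek293 Trex D2 line, 4000/well, cultured overnight at 30 C before dye loading.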
D2 ag-2 – activates the human D2 dopamine receptor. P14416. DiscoveRx PathHunter D2 beta-arrestin, luminescence, 90 min; 100% = 57 uM dopamine signal. activation, % (no concentration beside the values). 360,000 tested, 0.084% active. AID 624465; in the data active = activation above about 40%
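Agonist mode: compounds alone added to overnight-plated D2 PathHunter cells for 90 min at 37 C, with 57 uM final dopamine (EC100) defining full response. Beta-arrestin recruitment detected by chemiluminescent reagent, read after 1 h at ambient temperature.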
Large screens that a line does not name were inactive. Sampled rows, rich in hits. Any-hit rate of the full collection: about 2.4%.

Fc1ccc2c(c1)Sc1ccc(Cl)cc1CC2N1CCN(CCC2OCCO2)CC1 (stereo not drawn)	none (no result: D2 antag, D2 ag-1, D2 PAM-2)
O=C(O)c1ccccc1OC(C(=O)Nc1cc(Cl)cc(Cl)c1)c1ccccc1 (stereo not drawn)	D2 antag 36.1
COc1ccc(CNC(=O)c2cc3cc(S(=O)(=O)N4CCCCC4)ccc3n2C)c(OC)c1	none (no result: D2 antag, D2 PAM-1, D2 ag-2)
O=C(NCc1cccs1)c1nn(-c2ccccc2F)nc1CO	none (no result: D2 antag, D2 PAM-1, D2 ag-2)
COc1ccc(NS(=O)(=O)NC(=O)c2cn(C)c3ccccc23)cc1	none
CCCCN1C2CCCC1CC(NC(=O)c1cccc(Cl)c1)C2 (stereo not drawn)	D2 antag 30.8
O=C(CCS(=O)(=O)c1cc(Br)cc2c1N(C(=O)C1CC1)CC2)Nc1ccc(F)cc1	none (no result: D2 antag, D2 PAM-1, D2 ag-1, D2 ag-2)
CC1CN(S(=O)(=O)c2ccc(F)cc2)CN1C(=O)N1CCOCC1 (stereo not drawn)	none
COC(=O)C(C)Sc1ccc2nnc(CCNS(=O)(=O)c3ccccc3)n2n1 (stereo not drawn)	D2 antag 36.9
COCCSc1ccccc1C(=O)NCCCn1ccnc1	D2 antag 39
COc1ccc(C(=O)CCN2CCN(c3ccccc3OC)CC2)cc1	none
OC(COc1cccc2ccccc12)CN1CCN(c2ccc(Cl)cc2)CC1 (stereo not drawn)	none
COc1cccc(CNC(=O)C2CC(=O)N(C3CCCCC3)C2)c1 (stereo not drawn)	none
COc1ccc(Cl)cc1C(=O)NNC(=S)NC(=O)c1ccc(F)c(F)c1	D2 antag 40
COCc1cc(=O)[nH]c(/N=C(\N)Nc2c(F)cccc2F)n1	none
Cc1cccc(C(=O)NC2CCN(CC(=O)NCc3ccccc3F)CC2)c1	D2 antag 41.6
Clc1ccccc1CSc1nc2ccncc2[nH]1	D2 antag 32.3
Cc1ccc(NC(=O)Cn2nc(C(=O)O)c3ccccc3c2=O)c([N+](=O)[O-])c1	none
O=C(Nc1nc2cc3c(cc2s1)OCCO3)c1ccc([N+](=O)[O-])o1	D2 antag 37.1
c1ccc(COc2cccc(CN3CCN(c4ccccn4)CC3)c2)cc1	D2 PAM-1 inconclusive, D2 ag-2 48
O=C(NC1CCCC1)c1cccc2c1C(=O)c1ccc(N3CCCCC3)cc1S2(=O)=O	D2 PAM-2 37
COc1cccc(-c2nn(C)c3sc(C(=O)NCc4ccco4)cc23)c1	D2 antag 36
c1ccc(-n2ncc3c(NC4CCCCCC4)ncnc32)cc1	D2 antag 46
COc1cc(C2Nc3cccc4cccc(c34)N2)ccc1O	none
O=[N+]([O-])c1cc([N+](=O)[O-])c(Oc2cc(F)ccc2F)cc1NN1CCCCC1	none
Cc1nc(N2C(=O)c3oc4ccccc4c(=O)c3C2c2ccccc2F)sc1C (stereo not drawn)	none (no result: D2 antag, D2 PAM-1, D2 ag-2)
Cc1ccccc1CN1C(=O)c2ccccc2Sc2ccc(C(=O)NC3CCCCC3)cc21	none (no result: D2 antag, D2 PAM-1, D2 ag-2)
c1ccc2c(NC3CCCC3)nnc(NC3CCCC3)c2c1	D2 antag 49
CC(C)C[C@@H](C(=O)NC1CCN(Cc2ccccc2)CC1)N1C(=O)N2CCc3c([nH]c4ccccc34)[C@@]2(C)C1=O	D2 antag 31
Cc1ccccc1-c1nc2scc(CCNS(=O)(=O)c3ccccc3)n2n1	none (no result: D2 antag, D2 PAM-1, D2 ag-1, D2 ag-2)
Cc1ccc(O)c(C=Nc2cc(C)ccc2O)c1	D2 PAM-1 58.4 (no result: D2 antag, D2 ag-1, D2 PAM-2)
COC(=O)C/C=C/[C@@H](C)[C@@H](/C=N/OC[C@@H](C)[C@H](OCc1ccccc1)C(C)C)NS(=O)(=O)c1ccc(C)cc1	none (no result: D2 antag, D2 PAM-1, D2 ag-1, D2 ag-2)
O=C(O)c1cccc(NC2=C(Cl)C(=O)c3ccccc3C2=O)c1	D2 ag-2 41.5 (no result: D2 antag, D2 ag-1)
Cc1ccc2nc(Cl)c3cc(C(=O)NC4CCCCC4)sc3c2c1	none (no result: D2 antag, D2 PAM-1, D2 ag-2)
CC(NC(=O)CCNC(=O)c1ccccc1Cl)c1ccc(-n2ccnc2)cc1 (stereo not drawn)	none
c1ccc(-c2ccccc2OCCCN2CCCCCC2)cc1	D2 antag 56.2
COc1ccc(Cl)cc1C(=O)NCCN(C)C	D2 antag 33
COc1cc(NS(=O)(=O)c2c(C(=O)N3CCCCC3)c(C)n(C)c2C)cc(OC)c1OC	none (no result: D2 antag, D2 PAM-1, D2 ag-2)
CCC(C)c1ccccc1OCCCNC1CCCC1 (stereo not drawn)	D2 antag 77.7
COCCNCCCOc1ccc(Cl)cc1Br	none
COc1ccc(/C=C/C(=O)Nc2ccccc2C(=O)NCC(c2ccc(OC)cc2)N(C)C)cc1 (stereo not drawn)	D2 antag 60 (no result: D2 PAM-2)
C=CCc1cc(OC)ccc1OCCOCCN1CCc2ccccc2C1	D2 antag 84.1
COc1ccc(Br)cc1/C(C)=N/NC1=NCCN1	D2 antag 32.6
COc1cc(NC(=O)CC2C(=O)N(c3ccccc3)C(=O)N2Cc2ccc(F)cc2)cc(OC)c1 (stereo not drawn)	none (no result: D2 antag, D2 PAM-1, D2 ag-2)
COc1ccccc1N(C)S(=O)(=O)c1ccc(C(=O)NCC2CCCCC2)cc1	D2 antag 80
CC(=O)c1ccc(S(=O)(=O)N2CCN(CCOc3ccc(Br)cc3)CC2)cc1	none
COc1ccc(C(CNC(=S)NCc2ccccc2)N2CCCC2)cc1 (stereo not drawn)	D2 antag 40.5
CC(C)(C)C1CCC(OCC(O)CN2CCCC2)CC1 (stereo not drawn)	none
Cc1ccc(-n2c(=O)c3c(C)c(C)sc3n(Cc3ccc(F)cc3Cl)c2=O)cc1C	none (no result: D2 antag, D2 PAM-1, D2 ag-2)
Cc1c(Cl)ccc(S(=O)(=O)Nc2cccnc2)c1Cl	none
Nc1nc(NCCO)nc(N2CCCCCC2)c1[N+](=O)[O-]	none
CC(C)N(Cc1nc(-c2ccc(Cl)cc2)no1)C(=O)c1ccco1	none (no result: D2 antag, D2 PAM-1, D2 ag-2)
O=c1c(Cc2ccccc2)c(O)ccn1Cc1ccco1	none
Cc1cc(C)c2oc(C(=O)Nc3c(C(=O)c4ccccc4)oc4ccccc34)cc(=O)c2c1	none (no result: D2 antag, D2 PAM-1, D2 ag-2)
O=C(NNC(=O)c1ccco1)c1ccc(NS(=O)(=O)c2cccs2)cc1	none
C/C=C(/C)C(=O)Nc1cccc(C2=NOC3(C2)C[C@@H](C(N)=O)N(C(=O)CC(c2ccccc2)c2ccccc2)C3)c1 (stereo partly drawn)	D2 antag 32, D2 PAM-2 37
O=C(NCCS(=O)(=O)N1CCN(Cc2ccccc2)CC1)c1ccc(F)cc1	none
COc1ccc(OC)c(NC(=O)c2ccc(OCC(=O)N3CCOCC3)c(OC)c2)c1	none
CCOc1ccccc1NC(=O)c1ccc(CN2CCc3ccccc3C2)cc1	D2 antag 54
COc1nc2ccccc2nc1N1CCN(Cc2ccc3c(c2)OCO3)CC1	D2 antag 51.0
S=C1NC2(CCCCC2)Cc2ccccc21	D2 antag 32.0
CCOc1ccc(NC(=O)c2sc3nc(C)nc(N4CCOCC4)c3c2C)cc1	none (no result: D2 antag, D2 ag-1, D2 PAM-2)
CC1CCc2onc(C(=O)N3CCN(c4cccc(C(F)(F)F)c4)CC3)c2C1 (stereo not drawn)	none (no result: D2 antag, D2 PAM-1, D2 ag-1, D2 ag-2)
CC(C)OCc1ccc(C(=O)N2CCN(CC(=O)N3CCCC3)CC2)cc1	none (no result: D2 antag, D2 ag-1, D2 PAM-2)
O=C(O)CCCCCNS(=O)(=O)/C=C/c1ccccc1	none
CCOC(=O)c1cccc(NC(=O)CC(c2ccc(F)cc2)N2Cc3ccccc3C2=O)c1 (stereo not drawn)	none (no result: D2 antag, D2 PAM-1, D2 ag-2)
COc1cc(NC(=O)c2cccc3c(-c4cccnc4)coc23)cc(OC)c1OC	D2 ag-2 44 (no result: D2 antag, D2 ag-1, D2 PAM-2)
